{
  "source": "the supplement of paper PMC8728848",
  "assay_in_all_cases": "glycan array binding signal (z-score within array); higher = stronger binding",
  "key": {"[1]": {"molecular_target": "Fuc(a1-2)Gal(b1-4)GlcNAc(b1-2)Man", "settings": "glycan notation: IUPAC condensed, linker removed", "method_in_brief": "(§1)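 Arrays were curated from the Consortium for Functional Glycomics database, 3228 in total, and kept only where the protein sequence was available. Binding is expressed as a within-array Z-score. This score was averaged across arrays of the same protein sequence at different concentrations or buffers and across linkers, and negative values can be read as non-binding.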"}, "[2]": {"molecular_target": "Fuc(a1-2)[Gal(a1-3)]Gal(b1-3)GalNAc(b1-3)Gal(a1-4)Gal(b1-4)Glc", "settings": "glycan notation: IUPAC condensed, linker removed", "method_in_brief": "as §1"}, "[3]": {"molecular_target": "Fuc(a1-2)[GalNAc(a1-3)]Gal(b1-4)GlcNAc(b1-2)Man(a1-3)[Fuc(a1-2)[GalNAc(a1-3)]Gal(b1-4)GlcNAc(b1-2)Man(a1-6)]Man(b1-4)GlcNAc(b1-4)[Fuc(a1-6)]GlcNAc", "settings": "glycan notation: IUPAC condensed, linker removed", "method_in_brief": "as §1"}, "[4]": {"molecular_target": "Fuc(a1-3)[Gal3S(b1-4)]Glc", "settings": "glycan notation: IUPAC condensed, linker removed", "method_in_brief": "as §1"}, "[5]": {"molecular_target": "Fuc(a1-3)[GalNAc(b1-4)]GlcNAc6S", "settings": "glycan notation: IUPAC condensed, linker removed", "method_in_brief": "as §1"}, "[6]": {"molecular_target": "Fuc(b1-3)GlcNAc", "settings": "glycan notation: IUPAC condensed, linker removed", "method_in_brief": "as §1"}, "[7]": {"molecular_target": "Gal(a1-3)Gal(b1-4)GlcNAc(b1-2)Man(a1-3)[Gal(a1-3)Gal(b1-4)GlcNAc(b1-2)Man(a1-6)]Man(b1-4)GlcNAc(b1-4)GlcNAc", "settings": "glycan notation: IUPAC condensed, linker removed", "method_in_brief": "as §1"}, "[8]": {"molecular_target": "Gal(a1-3)Gal(b1-4)[Fuc(a1-3)]GlcNAc(b1-2)Man(a1-3)[Gal(a1-3)Gal(b1-4)[Fuc(a1-3)]GlcNAc(b1-2)Man(a1-6)]Man(b1-4)GlcNAc(b1-4)GlcNAc", "settings": "glycan notation: IUPAC condensed, linker removed", "method_in_brief": "as §1"}, "[9]": {"molecular_target": "Gal(a1-4)Gal(b1-3)GlcNAc(b1-2)Man(a1-3)[Gal(a1-4)Gal(b1-3)GlcNAc(b1-2)Man(a1-6)]Man(b1-4)GlcNAc(b1-4)GlcNAc", "settings": "glycan notation: IUPAC condensed, linker removed", "method_in_brief": "as §1"}, "[10]": {"molecular_target": "Gal(a1-4)Gal(b1-4)GlcNAc(b1-2)Man(a1-3)[Gal(a1-4)Gal(b1-4)GlcNAc(b1-2)Man(a1-6)]Man(b1-4)GlcNAc(b1-4)GlcNAc", "settings": "glycan notation: IUPAC condensed, linker removed", "method_in_brief": "as §1"}, "[11]": {"molecular_target": "Gal(b1-3)GalNAc", "settings": "glycan notation: IUPAC condensed, linker removed", "method_in_brief": "as §1"}, "[12]": {"molecular_target": "Gal(b1-3)GalNAc(b1-4)Gal(b1-4)Glc", "settings": "glycan notation: IUPAC condensed, linker removed", "method_in_brief": "as §1"}, "[13]": {"molecular_target": "Gal(b1-3)GlcNAc(a1-3)Gal(b1-4)GlcNAc", "settings": "glycan notation: IUPAC condensed, linker removed", "method_in_brief": "as §1"}, "[14]": {"molecular_target": "Gal(b1-3)GlcNAc(b1-2)Man", "settings": "glycan notation: IUPAC condensed, linker removed", "method_in_brief": "as §1"}, "[15]": {"molecular_target": "Gal(b1-3)GlcNAc(b1-2)Man(a1-3)[Gal(b1-3)GlcNAc(b1-2)Man(a1-6)]Man(b1-4)GlcNAc(b1-4)GlcNAc", "settings": "glycan notation: IUPAC condensed, linker removed", "method_in_brief": "as §1"}, "[16]": {"molecular_target": "Gal(b1-3)GlcNAc(b1-3)Gal(b1-3)GlcNAc", "settings": "glycan notation: IUPAC condensed, linker removed", "method_in_brief": "as §1"}, "[17]": {"molecular_target": "Gal(b1-4)GalNAc(a1-3)[Fuc(a1-2)]Gal(b1-4)GlcNAc", "settings": "glycan notation: IUPAC condensed, linker removed", "method_in_brief": "as §1"}, "[18]": {"molecular_target": "Gal(b1-4)GlcNAc(b1-2)Man(a1-3)[Gal(b1-4)GlcNAc(b1-2)Man(a1-6)]Man(b1-4)GlcNAc(b1-4)GlcNAc", "settings": "glycan notation: IUPAC condensed, linker removed", "method_in_brief": "as §1"}, "[19]": {"molecular_target": "Gal(b1-4)GlcNAc(b1-2)Man(a1-3)[GlcNAc(b1-2)Man(a1-6)]Man(b1-4)GlcNAc(b1-4)GlcNAc", "settings": "glycan notation: IUPAC condensed, linker removed", "method_in_brief": "as §1"}, "[20]": {"molecular_target": "Gal(b1-4)GlcNAc(b1-2)Man(a1-3)[Man(a1-6)]Man(b1-4)GlcNAc(b1-4)GlcNAc", "settings": "glycan notation: IUPAC condensed, linker removed", "method_in_brief": "as §1"}, "[21]": {"molecular_target": "Gal(b1-4)GlcNAc(b1-2)Man(a1-6)[GlcNAc(b1-2)Man(a1-3)]Man(b1-4)GlcNAc(b1-4)GlcNAc", "settings": "glycan notation: IUPAC condensed, linker removed", "method_in_brief": "as §1"}, "[22]": {"molecular_target": "Gal(b1-4)GlcNAc(b1-3)Gal(b1-4)GlcNAc(b1-2)[Gal(b1-4)GlcNAc(b1-3)Gal(b1-4)GlcNAc(b1-6)]Man(a1-6)[Gal(b1-4)GlcNAc(b1-3)Gal(b1-4)GlcNAc(b1-2)Man(a1-3)]Man(b1-4)GlcNAc(b1-4)[Fuc(a1-6)]GlcNAc", "settings": "glycan notation: IUPAC condensed, linker removed", "method_in_brief": "as §1"}, "[23]": {"molecular_target": "Gal(b1-4)GlcNAc(b1-3)Gal(b1-4)GlcNAc(b1-3)[Gal(b1-4)GlcNAc(b1-3)Gal(b1-4)GlcNAc(b1-6)]GalNAc", "settings": "glycan notation: IUPAC condensed, linker removed", "method_in_brief": "as §1"}, "[24]": {"molecular_target": "Gal4S(b1-4)GlcNAc", "settings": "glycan notation: IUPAC condensed, linker removed", "method_in_brief": "as §1"}, "[25]": {"molecular_target": "Gal6S(b1-4)Glc6S", "settings": "glycan notation: IUPAC condensed, linker removed", "method_in_brief": "as §1"}, "[26]": {"molecular_target": "GalNAc(a1-3)Gal", "settings": "glycan notation: IUPAC condensed, linker removed", "method_in_brief": "as §1"}, "[27]": {"molecular_target": "GalNAc(a1-3)GalNAc(b1-3)Gal(a1-4)Gal(b1-4)Glc", "settings": "glycan notation: IUPAC condensed, linker removed", "method_in_brief": "as §1"}, "[28]": {"molecular_target": "GalNAc(b1-4)GlcNAc(b1-2)Man(a1-3)[GalNAc(b1-4)GlcNAc(b1-2)Man(a1-6)]Man(b1-4)GlcNAc(b1-4)GlcNAc", "settings": "glycan notation: IUPAC condensed, linker removed", "method_in_brief": "as §1"}, "[29]": {"molecular_target": "GalNAc3S(b1-4)GlcNAc", "settings": "glycan notation: IUPAC condensed, linker removed", "method_in_brief": "as §1"}, "[30]": {"molecular_target": "GalNAc6S(b1-4)GlcNAc", "settings": "glycan notation: IUPAC condensed, linker removed", "method_in_brief": "as §1"}, "[31]": {"molecular_target": "Neu5Ac(a2-8)Neu5Ac(a2-8)Neu5Ac(a2-3)[GalNAc(b1-4)]Gal(b1-4)Glc", "settings": "glycan notation: IUPAC condensed, linker removed; mutation: G182A", "method_in_brief": "as §1"}, "[32]": {"molecular_target": "Neu5Ac9Ac(a2-6)Gal(b1-4)GlcNAc", "settings": "glycan notation: IUPAC condensed, linker removed; mutation: G182A", "method_in_brief": "as §1"}, "[33]": {"molecular_target": "Neu5Gc(a2-3)Gal(b1-4)Glc", "settings": "glycan notation: IUPAC condensed, linker removed; mutation: G182A", "method_in_brief": "as §1"}},
  "note": "Shown is part of a subset that was picked to be rich in the strongest signals.",
  "data": [
    {"binder": "GNL (Galanthus nivalis) (protein) MGHHHHHHHHYGTLENGHWLMVGMSIFSKDRTVELRMQDDGKLAIYYNDHCAWQSTAQQVNNAKGAVMQGDGNFCIYDKNGKATWHTNTAAPSGDSHTFVSVQDDGNLVLYKNNGATPIWSSKSNK", "values": [
      {"measurement": "glycan array binding signal (z-score)", "setting": "[1]", "result": -0.231},
      {"measurement": "glycan array binding signal (z-score)", "setting": "[2]", "result": -0.172},
      {"measurement": "glycan array binding signal (z-score)", "setting": "[3]", "result": -0.207},
      {"measurement": "glycan array binding signal (z-score)", "setting": "[4]", "result": -0.237},
      {"measurement": "glycan array binding signal (z-score)", "setting": "[5]", "result": -0.181},
      {"measurement": "glycan array binding signal (z-score)", "setting": "[6]", "result": -0.156},
      {"measurement": "glycan array binding signal (z-score)", "setting": "[7]", "result": 3.44},
      {"measurement": "glycan array binding signal (z-score)", "setting": "[8]", "result": -0.054},
      {"measurement": "glycan array binding signal (z-score)", "setting": "[9]", "result": 4.92},
      {"measurement": "glycan array binding signal (z-score)", "setting": "[10]", "result": 5.71},
      {"measurement": "glycan array binding signal (z-score)", "setting": "[11]", "result": -0.233},
      {"measurement": "glycan array binding signal (z-score)", "setting": "[12]", "result": -0.061},
      {"measurement": "glycan array binding signal (z-score)", "setting": "[13]", "result": -0.174},
      {"measurement": "glycan array binding signal (z-score)", "setting": "[14]", "result": -0.16},
      {"measurement": "glycan array binding signal (z-score)", "setting": "[15]", "result": 4.54},
      {"measurement": "glycan array binding signal (z-score)", "setting": "[16]", "result": -0.228},
      {"measurement": "glycan array binding signal (z-score)", "setting": "[17]", "result": -0.257},
      {"measurement": "glycan array binding signal (z-score)", "setting": "[18]", "result": 4.76},
      {"measurement": "glycan array binding signal (z-score)", "setting": "[19]", "result": 3.92},
      {"measurement": "glycan array binding signal (z-score)", "setting": "[20]", "result": 10.9},
      {"measurement": "glycan array binding signal (z-score)", "setting": "[21]", "result": 7.59},
      {"measurement": "glycan array binding signal (z-score)", "setting": "[22]", "result": -0.241},
      {"measurement": "glycan array binding signal (z-score)", "setting": "[23]", "result": -0.222},
      {"measurement": "glycan array binding signal (z-score)", "setting": "[24]", "result": -0.212},
      {"measurement": "glycan array binding signal (z-score)", "setting": "[25]", "result": -0.207},
      {"measurement": "glycan array binding signal (z-score)", "setting": "[26]", "result": -0.25},
      {"measurement": "glycan array binding signal (z-score)", "setting": "[27]", "result": -0.305},
      {"measurement": "glycan array binding signal (z-score)", "setting": "[28]", "result": -0.248},
      {"measurement": "glycan array binding signal (z-score)", "setting": "[29]", "result": -0.219},
      {"measurement": "glycan array binding signal (z-score)", "setting": "[30]", "result": -0.21}
    ]},
    {"binder": "Gal 3 (Homo sapiens), P17931 (protein) MADNFSLHDALSGSGNPNPQGWPGAWGNQPAGAGGYPGASYPGAYPGQAPPGAYPGQAPPGAYHGAPGAYPGAPAPGVYPGPPSGPGAYPSSGQPSAPGAYPATGPYGAPAGPLIVPYNLPLPGGVVPRMLITILGTVKPNANILDFQRGNDVAFHFNPRFNENNRRVIVCNTKLDNNWAREERQSVFPFESGKPFKIQVLVEPDHFKVAVNDAHLLQYNHRVKKLNEISKLGISGDIDLTSASYTMI", "values": [
      {"measurement": "glycan array binding signal (z-score)", "setting": "[31]", "result": -0.167},
      {"measurement": "glycan array binding signal (z-score)", "setting": "[32]", "result": -0.189},
      {"measurement": "glycan array binding signal (z-score)", "setting": "[33]", "result": -0.195}
    ]}
  ]
}
